In ChEMBL document CHEMBL2218924, “A broad activity screen in support of a chemogenomic map for kinase signalling research and drug discovery” (Biochem J, 2013) one finds residual activity data, which are given here for one molecule.

The target in assay [1] is Death-associated protein kinase 1 (Homo sapiens) (UniProt P53355). Particulars: at 10 µM.
Assay [2] addresses Death-associated protein kinase 2 (Homo sapiens) (UniProt Q9UIK4). Particulars: at 1 µM.
For assay [3] the target is unchanged. The conditions noted are these: at 10 µM.
For assay [4], the target named is T1, Serine/threonine-protein kinase DCLK2 (Homo sapiens) (UniProt Q8N568).
T1 sequence (whole entry): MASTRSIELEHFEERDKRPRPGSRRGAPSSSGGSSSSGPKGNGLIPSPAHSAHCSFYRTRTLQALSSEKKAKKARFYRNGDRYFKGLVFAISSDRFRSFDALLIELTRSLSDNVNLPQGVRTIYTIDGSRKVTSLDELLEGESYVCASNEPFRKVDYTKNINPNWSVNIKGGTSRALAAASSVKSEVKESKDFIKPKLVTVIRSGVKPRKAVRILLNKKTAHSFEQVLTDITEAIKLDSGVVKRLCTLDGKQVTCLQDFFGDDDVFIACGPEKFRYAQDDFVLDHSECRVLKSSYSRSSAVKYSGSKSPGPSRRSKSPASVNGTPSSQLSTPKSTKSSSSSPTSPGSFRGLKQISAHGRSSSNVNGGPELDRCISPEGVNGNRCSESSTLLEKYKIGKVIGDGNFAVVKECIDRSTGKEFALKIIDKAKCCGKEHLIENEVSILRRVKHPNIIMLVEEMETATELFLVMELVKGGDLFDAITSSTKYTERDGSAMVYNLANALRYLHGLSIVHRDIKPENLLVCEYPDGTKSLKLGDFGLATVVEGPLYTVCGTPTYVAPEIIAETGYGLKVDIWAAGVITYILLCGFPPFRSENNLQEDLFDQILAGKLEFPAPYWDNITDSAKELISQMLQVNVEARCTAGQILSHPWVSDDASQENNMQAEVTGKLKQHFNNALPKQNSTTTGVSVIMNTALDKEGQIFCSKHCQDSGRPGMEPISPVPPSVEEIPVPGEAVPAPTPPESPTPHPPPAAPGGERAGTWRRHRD
The conditions noted are these: at 1 µM.

Assay [5] addresses T1, Serine/threonine-protein kinase DCLK2 (Homo sapiens). The conditions noted are these: at 10 µM.
Assay [6] has as its target T2, Discoidin domain-containing receptor 2 (Homo sapiens) (UniProt Q16832).
T2 sequence (whole entry): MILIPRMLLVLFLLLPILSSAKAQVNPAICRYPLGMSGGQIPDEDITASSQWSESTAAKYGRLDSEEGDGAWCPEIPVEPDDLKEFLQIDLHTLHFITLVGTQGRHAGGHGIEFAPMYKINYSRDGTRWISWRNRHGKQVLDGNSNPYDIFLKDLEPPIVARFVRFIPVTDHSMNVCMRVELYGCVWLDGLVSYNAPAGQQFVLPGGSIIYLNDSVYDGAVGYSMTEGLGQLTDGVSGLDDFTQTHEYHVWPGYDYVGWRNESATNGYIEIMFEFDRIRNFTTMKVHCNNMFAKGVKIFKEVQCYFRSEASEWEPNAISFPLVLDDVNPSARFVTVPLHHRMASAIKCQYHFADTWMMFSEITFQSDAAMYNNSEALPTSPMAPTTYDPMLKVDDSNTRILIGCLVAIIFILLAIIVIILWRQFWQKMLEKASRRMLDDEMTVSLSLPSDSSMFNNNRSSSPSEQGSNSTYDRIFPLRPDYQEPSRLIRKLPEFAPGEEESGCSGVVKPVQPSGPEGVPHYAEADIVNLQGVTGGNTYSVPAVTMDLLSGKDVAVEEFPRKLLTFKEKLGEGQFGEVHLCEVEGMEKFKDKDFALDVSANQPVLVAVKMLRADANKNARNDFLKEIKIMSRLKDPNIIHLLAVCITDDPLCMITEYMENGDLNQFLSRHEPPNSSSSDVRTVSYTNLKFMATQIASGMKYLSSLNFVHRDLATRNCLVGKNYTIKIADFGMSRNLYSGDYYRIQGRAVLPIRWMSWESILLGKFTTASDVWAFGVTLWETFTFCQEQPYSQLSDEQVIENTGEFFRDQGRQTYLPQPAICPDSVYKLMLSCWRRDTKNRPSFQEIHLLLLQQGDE
The conditions noted are these: at 1 µM.

Assay [7] deals with T2, Discoidin domain-containing receptor 2 (Homo sapiens). The conditions noted are these: at 10 µM.
In assay [8] the target is T3, Myotonin-protein kinase (Homo sapiens) (UniProt Q09013).
T3 sequence (whole entry): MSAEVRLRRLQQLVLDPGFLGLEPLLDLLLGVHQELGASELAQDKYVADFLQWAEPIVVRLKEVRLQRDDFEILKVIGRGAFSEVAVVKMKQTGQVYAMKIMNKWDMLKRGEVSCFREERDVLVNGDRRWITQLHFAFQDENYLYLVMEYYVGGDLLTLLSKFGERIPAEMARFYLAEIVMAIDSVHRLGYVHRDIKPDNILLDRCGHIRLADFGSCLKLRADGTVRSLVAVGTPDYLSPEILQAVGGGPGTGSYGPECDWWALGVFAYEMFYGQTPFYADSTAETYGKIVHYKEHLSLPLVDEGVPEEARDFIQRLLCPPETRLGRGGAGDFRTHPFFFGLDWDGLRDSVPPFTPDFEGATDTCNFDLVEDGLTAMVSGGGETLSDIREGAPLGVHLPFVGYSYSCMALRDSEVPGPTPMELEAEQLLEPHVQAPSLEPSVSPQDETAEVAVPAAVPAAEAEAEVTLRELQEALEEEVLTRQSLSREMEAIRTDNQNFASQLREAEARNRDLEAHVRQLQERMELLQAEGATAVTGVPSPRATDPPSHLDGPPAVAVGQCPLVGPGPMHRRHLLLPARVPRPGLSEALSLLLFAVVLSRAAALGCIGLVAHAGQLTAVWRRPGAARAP
The conditions noted are these: at 1 µM.

In assay [9] the target is T3, Myotonin-protein kinase (Homo sapiens). Particulars: at 10 µM.
Assay [10] concerns the target T4, Serine/threonine-protein kinase 17A (Homo sapiens) (UniProt Q9UEE5).
T4 sequence (whole entry): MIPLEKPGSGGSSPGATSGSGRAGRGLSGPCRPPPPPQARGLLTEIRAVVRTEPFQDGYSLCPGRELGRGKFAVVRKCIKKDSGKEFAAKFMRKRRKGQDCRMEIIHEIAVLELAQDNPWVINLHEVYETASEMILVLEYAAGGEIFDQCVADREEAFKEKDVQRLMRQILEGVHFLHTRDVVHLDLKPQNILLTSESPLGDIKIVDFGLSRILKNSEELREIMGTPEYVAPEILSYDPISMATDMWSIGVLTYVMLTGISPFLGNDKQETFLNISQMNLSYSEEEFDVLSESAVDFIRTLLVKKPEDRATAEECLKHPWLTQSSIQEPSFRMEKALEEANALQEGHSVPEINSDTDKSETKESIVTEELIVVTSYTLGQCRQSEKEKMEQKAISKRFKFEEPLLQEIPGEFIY
The conditions noted are these: at 1 µM.

The target of assay [11] is T4, Serine/threonine-protein kinase 17A (Homo sapiens). The conditions noted are these: at 10 µM.
Assay [12] deals with T5, Dual specificity tyrosine-phosphorylation-regulated kinase 2 (Homo sapiens) (UniProt Q92630).
T5 sequence (whole entry): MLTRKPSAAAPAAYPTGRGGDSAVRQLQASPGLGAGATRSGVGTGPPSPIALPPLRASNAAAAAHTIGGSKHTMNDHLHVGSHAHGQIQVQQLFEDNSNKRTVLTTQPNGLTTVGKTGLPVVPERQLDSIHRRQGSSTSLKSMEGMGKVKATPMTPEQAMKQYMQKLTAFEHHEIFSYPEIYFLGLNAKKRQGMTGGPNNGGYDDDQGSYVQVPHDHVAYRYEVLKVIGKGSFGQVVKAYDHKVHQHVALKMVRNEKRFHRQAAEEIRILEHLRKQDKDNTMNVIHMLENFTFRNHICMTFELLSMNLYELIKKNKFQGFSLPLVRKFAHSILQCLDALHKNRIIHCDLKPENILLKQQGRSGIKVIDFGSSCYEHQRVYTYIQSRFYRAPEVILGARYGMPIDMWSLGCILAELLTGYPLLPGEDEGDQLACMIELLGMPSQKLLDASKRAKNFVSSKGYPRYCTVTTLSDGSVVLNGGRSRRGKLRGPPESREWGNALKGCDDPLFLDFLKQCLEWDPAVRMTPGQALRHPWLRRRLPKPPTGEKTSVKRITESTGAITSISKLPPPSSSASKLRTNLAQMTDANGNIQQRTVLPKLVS
The conditions noted are these: at 1 µM.

Assay [13] addresses T5, Dual specificity tyrosine-phosphorylation-regulated kinase 2 (Homo sapiens). Particulars: at 10 µM.
Assay [14] addresses Epidermal growth factor receptor (Homo sapiens) (UniProt P00533). Particulars: at 1 µM.
Assay [15] shares this target. Particulars: at 10 µM.
For assay [16], the target named is T6, Ephrin type-A receptor 1 (Homo sapiens) (UniProt P21709).
T6 sequence (whole entry): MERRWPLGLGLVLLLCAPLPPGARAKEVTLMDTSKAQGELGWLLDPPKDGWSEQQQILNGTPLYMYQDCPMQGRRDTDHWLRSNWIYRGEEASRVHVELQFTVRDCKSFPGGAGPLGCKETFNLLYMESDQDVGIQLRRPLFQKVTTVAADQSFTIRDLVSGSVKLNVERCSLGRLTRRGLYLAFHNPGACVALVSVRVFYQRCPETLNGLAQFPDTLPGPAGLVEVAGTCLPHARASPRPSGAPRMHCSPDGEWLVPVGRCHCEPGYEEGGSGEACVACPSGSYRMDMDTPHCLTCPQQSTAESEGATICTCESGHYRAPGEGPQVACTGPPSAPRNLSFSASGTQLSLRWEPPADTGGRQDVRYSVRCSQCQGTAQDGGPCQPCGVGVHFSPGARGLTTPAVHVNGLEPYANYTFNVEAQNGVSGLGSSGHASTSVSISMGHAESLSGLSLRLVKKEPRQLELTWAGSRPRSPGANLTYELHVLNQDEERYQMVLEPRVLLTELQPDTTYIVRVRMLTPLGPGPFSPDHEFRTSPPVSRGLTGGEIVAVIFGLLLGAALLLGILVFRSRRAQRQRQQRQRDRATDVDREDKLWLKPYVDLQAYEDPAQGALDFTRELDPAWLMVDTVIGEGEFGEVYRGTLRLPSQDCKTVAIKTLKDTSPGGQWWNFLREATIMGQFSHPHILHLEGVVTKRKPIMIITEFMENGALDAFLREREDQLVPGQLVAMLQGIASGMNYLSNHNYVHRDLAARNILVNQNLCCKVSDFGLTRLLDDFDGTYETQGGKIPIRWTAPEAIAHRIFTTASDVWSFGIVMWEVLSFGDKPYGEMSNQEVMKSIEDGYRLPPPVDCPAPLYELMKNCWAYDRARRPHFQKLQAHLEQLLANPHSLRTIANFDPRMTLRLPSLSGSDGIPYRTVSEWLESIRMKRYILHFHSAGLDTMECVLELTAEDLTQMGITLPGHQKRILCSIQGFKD
The conditions noted are these: at 1 µM.

The target in assay [17] is T6, Ephrin type-A receptor 1 (Homo sapiens). The conditions noted are these: at 10 µM.
Assay [18] has as its target Ephrin type-A receptor 2 (Homo sapiens) (UniProt P29317). Particulars: at 1 µM.
The target is the same in assay [19]. The conditions noted are these: at 10 µM.
Assay [20] has as its target T7, Ephrin type-A receptor 3 (Homo sapiens) (UniProt P29320).
T7 sequence (whole entry): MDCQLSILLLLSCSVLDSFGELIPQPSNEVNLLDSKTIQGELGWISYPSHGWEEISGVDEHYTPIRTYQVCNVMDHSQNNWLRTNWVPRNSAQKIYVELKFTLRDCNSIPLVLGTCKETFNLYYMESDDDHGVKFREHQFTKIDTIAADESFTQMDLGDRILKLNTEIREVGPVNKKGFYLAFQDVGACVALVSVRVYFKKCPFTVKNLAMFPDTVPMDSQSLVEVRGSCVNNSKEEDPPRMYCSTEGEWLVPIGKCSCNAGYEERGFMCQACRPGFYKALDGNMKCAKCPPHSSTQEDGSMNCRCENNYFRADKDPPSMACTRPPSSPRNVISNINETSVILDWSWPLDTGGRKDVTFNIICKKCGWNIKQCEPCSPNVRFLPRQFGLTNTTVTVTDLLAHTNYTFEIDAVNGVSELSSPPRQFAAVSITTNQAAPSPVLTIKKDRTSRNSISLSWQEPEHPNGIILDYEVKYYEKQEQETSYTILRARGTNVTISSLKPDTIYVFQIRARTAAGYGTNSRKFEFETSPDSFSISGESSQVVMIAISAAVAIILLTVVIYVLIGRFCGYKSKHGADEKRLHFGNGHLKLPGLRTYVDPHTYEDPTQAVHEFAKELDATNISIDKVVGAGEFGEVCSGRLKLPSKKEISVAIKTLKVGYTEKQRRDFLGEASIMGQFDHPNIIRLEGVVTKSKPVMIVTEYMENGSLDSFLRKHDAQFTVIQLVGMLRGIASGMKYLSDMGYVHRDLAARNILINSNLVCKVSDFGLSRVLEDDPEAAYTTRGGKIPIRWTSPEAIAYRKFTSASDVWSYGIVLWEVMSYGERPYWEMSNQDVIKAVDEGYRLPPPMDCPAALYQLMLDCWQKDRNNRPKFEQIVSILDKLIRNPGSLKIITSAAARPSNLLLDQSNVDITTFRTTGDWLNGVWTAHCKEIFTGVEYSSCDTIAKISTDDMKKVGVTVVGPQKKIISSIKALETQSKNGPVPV
Particulars: at 1 µM.

Chain of Epidermal growth factor receptor (Homo sapiens) (P00533 whole entry): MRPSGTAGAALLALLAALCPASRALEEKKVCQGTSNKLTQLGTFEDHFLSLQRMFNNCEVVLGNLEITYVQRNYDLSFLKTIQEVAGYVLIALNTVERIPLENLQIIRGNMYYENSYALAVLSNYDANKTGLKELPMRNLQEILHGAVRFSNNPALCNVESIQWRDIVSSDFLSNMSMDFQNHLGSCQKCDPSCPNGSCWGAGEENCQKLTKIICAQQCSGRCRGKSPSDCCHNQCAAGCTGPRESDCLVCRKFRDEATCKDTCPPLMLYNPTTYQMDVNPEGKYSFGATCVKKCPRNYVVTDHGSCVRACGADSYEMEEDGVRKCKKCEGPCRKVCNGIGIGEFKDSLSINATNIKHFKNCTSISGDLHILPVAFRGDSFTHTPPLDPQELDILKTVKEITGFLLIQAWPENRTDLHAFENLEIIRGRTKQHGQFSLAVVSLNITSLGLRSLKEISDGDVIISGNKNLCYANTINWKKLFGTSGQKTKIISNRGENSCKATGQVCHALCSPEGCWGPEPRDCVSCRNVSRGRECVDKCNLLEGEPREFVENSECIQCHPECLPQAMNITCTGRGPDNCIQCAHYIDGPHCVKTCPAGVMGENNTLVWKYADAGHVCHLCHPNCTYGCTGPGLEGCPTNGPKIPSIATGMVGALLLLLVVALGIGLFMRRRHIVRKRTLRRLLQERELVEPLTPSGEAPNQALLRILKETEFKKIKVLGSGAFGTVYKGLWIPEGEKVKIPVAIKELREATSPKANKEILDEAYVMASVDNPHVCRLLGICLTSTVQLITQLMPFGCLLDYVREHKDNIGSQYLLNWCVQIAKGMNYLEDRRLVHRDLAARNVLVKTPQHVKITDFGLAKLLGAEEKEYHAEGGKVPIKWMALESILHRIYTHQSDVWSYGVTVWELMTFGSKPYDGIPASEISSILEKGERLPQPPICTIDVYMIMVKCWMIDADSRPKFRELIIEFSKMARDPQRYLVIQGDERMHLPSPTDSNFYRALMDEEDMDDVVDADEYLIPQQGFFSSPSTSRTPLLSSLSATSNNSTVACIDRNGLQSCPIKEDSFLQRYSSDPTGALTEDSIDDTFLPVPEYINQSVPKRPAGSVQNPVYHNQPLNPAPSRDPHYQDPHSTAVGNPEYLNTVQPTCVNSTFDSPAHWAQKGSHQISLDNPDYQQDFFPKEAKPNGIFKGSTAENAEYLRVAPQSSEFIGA
Chain of Death-associated protein kinase 2 (Homo sapiens) (Q9UIK4 whole entry, looked up): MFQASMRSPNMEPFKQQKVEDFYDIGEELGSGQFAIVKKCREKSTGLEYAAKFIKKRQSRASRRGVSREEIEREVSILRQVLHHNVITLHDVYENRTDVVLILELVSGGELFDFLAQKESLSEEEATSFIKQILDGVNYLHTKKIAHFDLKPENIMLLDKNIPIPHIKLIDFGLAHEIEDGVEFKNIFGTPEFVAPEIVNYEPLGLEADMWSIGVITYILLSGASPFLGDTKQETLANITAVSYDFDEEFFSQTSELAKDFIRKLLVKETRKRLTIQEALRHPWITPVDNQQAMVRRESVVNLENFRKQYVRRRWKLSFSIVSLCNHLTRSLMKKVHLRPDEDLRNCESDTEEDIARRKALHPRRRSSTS
Chain of Ephrin type-A receptor 2 (Homo sapiens) (P29317 whole entry): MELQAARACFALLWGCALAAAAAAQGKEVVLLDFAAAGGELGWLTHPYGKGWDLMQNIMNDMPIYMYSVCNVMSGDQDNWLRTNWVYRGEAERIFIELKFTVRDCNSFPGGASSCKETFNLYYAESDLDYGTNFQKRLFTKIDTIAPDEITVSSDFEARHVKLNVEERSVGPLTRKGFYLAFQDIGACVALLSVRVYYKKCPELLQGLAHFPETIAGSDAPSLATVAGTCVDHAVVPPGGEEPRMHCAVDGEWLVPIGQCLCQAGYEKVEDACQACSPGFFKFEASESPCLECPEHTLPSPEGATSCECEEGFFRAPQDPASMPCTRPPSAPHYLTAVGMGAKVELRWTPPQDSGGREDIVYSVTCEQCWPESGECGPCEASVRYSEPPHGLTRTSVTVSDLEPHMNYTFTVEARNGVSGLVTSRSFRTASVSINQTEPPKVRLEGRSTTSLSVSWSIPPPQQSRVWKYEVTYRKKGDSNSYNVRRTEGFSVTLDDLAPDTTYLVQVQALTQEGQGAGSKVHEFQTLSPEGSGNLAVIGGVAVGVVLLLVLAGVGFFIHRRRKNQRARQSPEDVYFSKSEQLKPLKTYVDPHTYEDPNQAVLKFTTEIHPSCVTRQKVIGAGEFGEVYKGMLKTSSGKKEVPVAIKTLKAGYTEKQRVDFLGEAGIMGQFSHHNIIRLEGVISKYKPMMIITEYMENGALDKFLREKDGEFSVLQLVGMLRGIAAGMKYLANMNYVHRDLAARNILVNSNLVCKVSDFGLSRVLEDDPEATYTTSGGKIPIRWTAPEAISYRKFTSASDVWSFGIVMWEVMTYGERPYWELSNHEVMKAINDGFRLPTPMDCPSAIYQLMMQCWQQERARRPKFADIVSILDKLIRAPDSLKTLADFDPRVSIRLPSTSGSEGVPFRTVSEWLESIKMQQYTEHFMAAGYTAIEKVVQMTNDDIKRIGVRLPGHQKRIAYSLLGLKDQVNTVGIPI
Chain of Death-associated protein kinase 1 (Homo sapiens) (P53355 whole entry, looked up): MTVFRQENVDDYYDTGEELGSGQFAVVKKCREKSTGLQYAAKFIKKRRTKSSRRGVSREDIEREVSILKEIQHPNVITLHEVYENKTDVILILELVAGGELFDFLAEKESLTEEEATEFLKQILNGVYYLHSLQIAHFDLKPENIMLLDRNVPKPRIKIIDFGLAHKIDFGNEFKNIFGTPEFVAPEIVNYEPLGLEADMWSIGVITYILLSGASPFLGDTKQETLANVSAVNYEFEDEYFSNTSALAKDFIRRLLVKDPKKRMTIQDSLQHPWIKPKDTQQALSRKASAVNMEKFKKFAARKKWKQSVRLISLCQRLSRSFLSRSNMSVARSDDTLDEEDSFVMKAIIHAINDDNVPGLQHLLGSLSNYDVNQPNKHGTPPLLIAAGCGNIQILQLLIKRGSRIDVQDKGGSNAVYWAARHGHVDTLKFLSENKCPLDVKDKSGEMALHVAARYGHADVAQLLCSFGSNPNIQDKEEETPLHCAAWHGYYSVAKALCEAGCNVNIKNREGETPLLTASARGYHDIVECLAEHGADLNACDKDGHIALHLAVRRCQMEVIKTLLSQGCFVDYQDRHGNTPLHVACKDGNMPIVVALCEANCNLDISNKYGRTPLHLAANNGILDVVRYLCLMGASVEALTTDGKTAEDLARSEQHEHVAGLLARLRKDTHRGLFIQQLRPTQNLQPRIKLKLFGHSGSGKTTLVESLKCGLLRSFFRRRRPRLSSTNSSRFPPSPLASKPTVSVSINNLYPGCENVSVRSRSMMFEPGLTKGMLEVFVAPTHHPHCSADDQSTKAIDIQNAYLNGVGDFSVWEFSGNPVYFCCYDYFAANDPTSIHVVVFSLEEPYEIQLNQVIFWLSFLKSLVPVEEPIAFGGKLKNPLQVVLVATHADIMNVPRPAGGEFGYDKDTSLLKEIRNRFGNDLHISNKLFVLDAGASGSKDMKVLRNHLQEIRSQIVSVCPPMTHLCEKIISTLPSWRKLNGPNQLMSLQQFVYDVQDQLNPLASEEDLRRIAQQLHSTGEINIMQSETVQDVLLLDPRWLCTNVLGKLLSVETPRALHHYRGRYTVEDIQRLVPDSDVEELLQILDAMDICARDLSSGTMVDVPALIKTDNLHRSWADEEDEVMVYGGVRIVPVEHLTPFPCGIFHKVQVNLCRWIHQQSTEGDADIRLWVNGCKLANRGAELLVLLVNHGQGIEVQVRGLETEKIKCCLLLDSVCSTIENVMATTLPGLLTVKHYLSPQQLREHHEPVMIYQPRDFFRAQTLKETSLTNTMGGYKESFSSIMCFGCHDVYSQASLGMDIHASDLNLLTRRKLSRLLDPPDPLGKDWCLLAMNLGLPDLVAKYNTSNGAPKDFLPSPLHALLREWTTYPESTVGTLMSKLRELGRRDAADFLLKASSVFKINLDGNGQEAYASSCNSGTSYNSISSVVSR

With `COc1ccc(CNc2nc(N(CCO)CCO)nc3c2ncn3C(C)C)cc1`, the residual activity in assay [1] stood at 88%; in assay [2] it was 102%; in assay [3], 104%; in assay [4], 94%; in assay [5], 80%; in [6], 91%. The residual activity in [7] stood at 96%; in assay [8], 104%; in [9], 73%; in [10], 106%; in [11] it was 85%; in [12] it was 87%. The residual activity in [13] stood at 67%; in [14] it was 97%; in assay [15] it was 116%; in [16], 95%; in assay [17], 81%; in assay [18], 95%. Besides, the residual activity in [19] was 117%; in assay [20], 82%.
